{
  "source": "the supplement of paper PMC11732987",
  "about": "“Enantioselective OTUD7B fragment discovery through chemoproteomics screening and high-throughput optimisation” (Communications Chemistry, 2025)",
  "assay_in_all_cases": "log2 ratio of Biotin-Ahx-Ub-VS probe labelling (fragment/DMSO); higher = less target engagement (more negative = stronger competition), active = hit call of the paper (q ≤ 0.05, log2 ratio ≤ -1)",
  "conditions_in_all_cases": "compound concentration: 200 uM; treatment time: 3 h",
  "key": {"[1]": {"biological_target": "T1, OTUD6B (UniProt Q8N6M0)", "T1 sequence (whole entry)": "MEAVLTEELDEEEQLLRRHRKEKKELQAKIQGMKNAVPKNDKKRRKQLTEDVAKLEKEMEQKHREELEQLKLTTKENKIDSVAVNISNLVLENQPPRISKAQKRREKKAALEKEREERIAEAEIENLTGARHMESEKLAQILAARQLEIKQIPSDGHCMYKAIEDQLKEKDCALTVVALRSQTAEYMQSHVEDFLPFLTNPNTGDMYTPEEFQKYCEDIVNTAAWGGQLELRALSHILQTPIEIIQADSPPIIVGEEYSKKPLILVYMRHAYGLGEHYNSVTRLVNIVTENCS", "outline": "(§1)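 In triplicate, 495 µg of HEK293T lysate per sample was incubated with fragment at 200 µM or vehicle for 3 h. Biotin-Ahx-Ub-VS was then added to 0.5 µM final for 1 h, and labelled DUBs were captured with NeutrAvidin, digested with LysC and trypsin, and measured by diaPASEF LC-MS/MS. Data are average log2 fragment/vehicle ratios by unpaired t-test from global-median-normalised Spectronaut label-free quantities, restricted to proteins with ≥2 unique peptides.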"}, "[2]": {"biological_target": "T2, OTUD7B (UniProt Q6GQQ9)", "T2 sequence (whole entry)": "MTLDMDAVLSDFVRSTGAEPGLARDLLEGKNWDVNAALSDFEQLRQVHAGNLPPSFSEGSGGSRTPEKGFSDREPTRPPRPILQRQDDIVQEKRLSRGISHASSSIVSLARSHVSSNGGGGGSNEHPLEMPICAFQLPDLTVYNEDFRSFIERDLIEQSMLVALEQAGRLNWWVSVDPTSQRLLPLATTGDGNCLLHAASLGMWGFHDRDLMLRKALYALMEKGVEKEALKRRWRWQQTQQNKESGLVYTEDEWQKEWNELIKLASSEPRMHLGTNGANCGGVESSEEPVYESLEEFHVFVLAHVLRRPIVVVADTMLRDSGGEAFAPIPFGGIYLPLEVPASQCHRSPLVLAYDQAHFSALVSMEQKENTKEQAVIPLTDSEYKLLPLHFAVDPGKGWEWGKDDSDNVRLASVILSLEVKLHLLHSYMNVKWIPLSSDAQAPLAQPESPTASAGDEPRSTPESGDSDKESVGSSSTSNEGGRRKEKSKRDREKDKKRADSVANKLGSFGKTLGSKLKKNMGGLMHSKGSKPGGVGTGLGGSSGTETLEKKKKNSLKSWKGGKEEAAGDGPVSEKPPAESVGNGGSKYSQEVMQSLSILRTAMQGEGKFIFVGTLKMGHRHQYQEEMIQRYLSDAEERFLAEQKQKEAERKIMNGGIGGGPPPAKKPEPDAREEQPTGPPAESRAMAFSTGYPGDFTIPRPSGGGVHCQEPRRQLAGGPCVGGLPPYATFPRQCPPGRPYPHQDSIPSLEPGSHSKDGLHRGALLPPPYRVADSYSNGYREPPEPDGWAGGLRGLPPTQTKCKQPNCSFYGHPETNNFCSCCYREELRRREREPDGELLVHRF", "outline": "as §1"}, "[3]": {"biological_target": "PRPF8 (UniProt Q6P2Q9)", "outline": "as §1"}, "[4]": {"biological_target": "T3, PSMD7 (UniProt P51665)", "T3 sequence (whole entry)": "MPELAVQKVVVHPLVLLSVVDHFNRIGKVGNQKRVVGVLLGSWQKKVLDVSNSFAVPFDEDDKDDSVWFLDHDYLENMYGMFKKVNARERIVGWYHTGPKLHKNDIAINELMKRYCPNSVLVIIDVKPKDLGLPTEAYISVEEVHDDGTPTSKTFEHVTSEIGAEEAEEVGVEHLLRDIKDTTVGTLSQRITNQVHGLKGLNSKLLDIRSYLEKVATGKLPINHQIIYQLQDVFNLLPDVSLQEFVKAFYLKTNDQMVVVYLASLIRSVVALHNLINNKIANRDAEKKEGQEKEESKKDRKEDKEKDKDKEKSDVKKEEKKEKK", "outline": "as §1"}, "[5]": {"biological_target": "UCHL1 (UniProt P09936)", "sequence (P09936 whole entry, looked up)": "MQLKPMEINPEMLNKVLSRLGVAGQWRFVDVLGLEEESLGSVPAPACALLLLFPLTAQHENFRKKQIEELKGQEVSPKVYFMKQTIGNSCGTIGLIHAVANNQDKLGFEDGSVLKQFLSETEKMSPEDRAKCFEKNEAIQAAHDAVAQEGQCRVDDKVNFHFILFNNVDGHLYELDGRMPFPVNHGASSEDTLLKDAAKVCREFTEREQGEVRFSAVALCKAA", "outline": "as §1"}, "[6]": {"biological_target": "T4, UCHL3 (UniProt P15374)", "T4 sequence (whole entry)": "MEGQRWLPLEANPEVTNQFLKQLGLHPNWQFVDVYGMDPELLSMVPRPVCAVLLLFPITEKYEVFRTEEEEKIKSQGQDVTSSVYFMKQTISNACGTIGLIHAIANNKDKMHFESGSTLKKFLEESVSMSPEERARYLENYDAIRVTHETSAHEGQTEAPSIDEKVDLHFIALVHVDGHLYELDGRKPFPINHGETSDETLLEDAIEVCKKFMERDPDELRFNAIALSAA", "outline": "as §1"}, "[7]": {"biological_target": "T5, UCHL5 (UniProt Q9Y5K5)", "T5 sequence (whole entry)": "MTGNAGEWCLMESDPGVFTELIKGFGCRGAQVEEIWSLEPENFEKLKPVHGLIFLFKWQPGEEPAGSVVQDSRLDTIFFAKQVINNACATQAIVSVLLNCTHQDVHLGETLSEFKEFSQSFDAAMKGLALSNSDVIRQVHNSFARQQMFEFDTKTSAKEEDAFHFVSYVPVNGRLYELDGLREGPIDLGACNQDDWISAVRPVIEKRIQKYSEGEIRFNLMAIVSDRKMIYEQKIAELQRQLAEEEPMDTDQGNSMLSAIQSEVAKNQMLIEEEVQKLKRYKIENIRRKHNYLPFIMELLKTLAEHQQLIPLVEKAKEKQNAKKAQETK", "outline": "as §1"}, "[8]": {"biological_target": "USP10 (UniProt Q14694)", "sequence (Q14694 whole entry)": "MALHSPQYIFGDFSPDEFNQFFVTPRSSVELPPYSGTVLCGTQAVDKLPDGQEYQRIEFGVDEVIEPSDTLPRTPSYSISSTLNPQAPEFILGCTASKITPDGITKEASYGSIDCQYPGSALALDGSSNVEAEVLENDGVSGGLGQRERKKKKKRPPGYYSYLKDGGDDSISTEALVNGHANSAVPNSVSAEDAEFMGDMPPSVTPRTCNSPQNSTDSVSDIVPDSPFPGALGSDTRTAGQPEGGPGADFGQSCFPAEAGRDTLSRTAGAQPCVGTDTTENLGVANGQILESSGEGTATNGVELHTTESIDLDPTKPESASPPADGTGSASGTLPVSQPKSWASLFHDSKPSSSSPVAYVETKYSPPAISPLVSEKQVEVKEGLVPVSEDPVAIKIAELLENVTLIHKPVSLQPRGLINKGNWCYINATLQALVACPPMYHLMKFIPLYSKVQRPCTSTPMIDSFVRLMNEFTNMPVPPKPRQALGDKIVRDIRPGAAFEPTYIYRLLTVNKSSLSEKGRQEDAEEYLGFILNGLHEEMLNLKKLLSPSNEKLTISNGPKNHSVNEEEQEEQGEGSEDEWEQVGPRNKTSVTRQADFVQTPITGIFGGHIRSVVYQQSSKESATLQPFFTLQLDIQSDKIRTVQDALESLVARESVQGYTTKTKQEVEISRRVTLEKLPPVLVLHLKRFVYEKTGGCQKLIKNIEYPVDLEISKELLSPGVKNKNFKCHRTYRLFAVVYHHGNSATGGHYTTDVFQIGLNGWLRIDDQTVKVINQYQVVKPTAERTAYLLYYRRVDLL", "outline": "as §1"}, "[9]": {"biological_target": "T6, USP15 (UniProt Q9Y4E8)", "T6 sequence (whole entry)": "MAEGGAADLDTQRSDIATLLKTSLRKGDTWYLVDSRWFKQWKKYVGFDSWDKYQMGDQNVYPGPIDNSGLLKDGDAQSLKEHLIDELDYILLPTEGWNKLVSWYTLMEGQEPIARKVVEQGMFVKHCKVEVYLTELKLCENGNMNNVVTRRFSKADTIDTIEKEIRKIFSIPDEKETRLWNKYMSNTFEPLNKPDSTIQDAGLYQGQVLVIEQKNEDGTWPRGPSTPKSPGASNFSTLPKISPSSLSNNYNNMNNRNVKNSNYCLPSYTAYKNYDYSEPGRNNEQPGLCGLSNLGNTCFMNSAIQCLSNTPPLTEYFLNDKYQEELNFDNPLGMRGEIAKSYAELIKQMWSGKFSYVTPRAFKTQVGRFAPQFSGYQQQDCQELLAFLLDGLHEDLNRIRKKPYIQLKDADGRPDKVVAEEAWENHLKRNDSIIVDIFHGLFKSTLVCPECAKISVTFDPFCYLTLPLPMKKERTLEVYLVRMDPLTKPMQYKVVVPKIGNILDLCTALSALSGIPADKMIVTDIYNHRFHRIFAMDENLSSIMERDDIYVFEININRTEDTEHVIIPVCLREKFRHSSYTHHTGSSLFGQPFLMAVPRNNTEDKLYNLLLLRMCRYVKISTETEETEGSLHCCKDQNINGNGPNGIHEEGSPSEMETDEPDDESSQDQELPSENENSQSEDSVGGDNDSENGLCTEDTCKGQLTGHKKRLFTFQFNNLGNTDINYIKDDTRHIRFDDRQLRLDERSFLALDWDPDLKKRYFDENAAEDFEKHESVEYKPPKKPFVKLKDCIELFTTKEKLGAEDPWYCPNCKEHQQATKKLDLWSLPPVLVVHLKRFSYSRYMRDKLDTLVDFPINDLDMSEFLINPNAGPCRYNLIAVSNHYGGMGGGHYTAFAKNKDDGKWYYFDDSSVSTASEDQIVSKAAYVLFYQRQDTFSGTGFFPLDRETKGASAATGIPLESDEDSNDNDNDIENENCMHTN", "outline": "as §1"}, "[10]": {"biological_target": "USP16 (UniProt Q9Y5T5)", "sequence (Q9Y5T5 whole entry, looked up)": "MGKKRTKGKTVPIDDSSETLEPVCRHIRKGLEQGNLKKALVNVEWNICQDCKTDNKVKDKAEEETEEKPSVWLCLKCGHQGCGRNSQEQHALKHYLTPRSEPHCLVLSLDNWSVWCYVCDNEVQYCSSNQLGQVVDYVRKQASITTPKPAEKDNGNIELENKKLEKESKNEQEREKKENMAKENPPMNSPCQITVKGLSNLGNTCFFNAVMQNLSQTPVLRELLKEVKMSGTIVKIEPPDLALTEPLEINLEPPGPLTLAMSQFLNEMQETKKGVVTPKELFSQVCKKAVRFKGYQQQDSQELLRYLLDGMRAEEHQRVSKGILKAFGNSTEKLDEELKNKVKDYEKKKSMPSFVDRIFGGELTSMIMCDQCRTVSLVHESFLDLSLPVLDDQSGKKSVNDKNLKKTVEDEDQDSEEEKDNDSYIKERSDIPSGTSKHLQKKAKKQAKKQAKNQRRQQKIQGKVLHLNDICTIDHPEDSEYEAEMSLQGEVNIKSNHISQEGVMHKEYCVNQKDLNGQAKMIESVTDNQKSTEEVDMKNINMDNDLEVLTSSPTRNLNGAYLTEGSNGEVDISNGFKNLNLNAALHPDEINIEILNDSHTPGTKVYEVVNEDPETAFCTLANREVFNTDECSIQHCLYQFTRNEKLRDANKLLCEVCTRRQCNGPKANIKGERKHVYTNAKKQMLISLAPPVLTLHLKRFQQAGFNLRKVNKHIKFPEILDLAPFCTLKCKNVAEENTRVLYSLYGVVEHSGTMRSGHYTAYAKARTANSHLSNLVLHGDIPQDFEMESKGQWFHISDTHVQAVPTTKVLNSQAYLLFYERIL", "outline": "as §1"}},
  "note": "A number with no mark means an inactive call.",
  "data": [
    {"molecule": "O=C(CCl)N1CCc2sccc2C1", "values": [
      {"measurement": "log2 ratio of Biotin-Ahx-Ub-VS probe labelling", "setting": "[1]", "result": -0.251},
      {"measurement": "log2 ratio of Biotin-Ahx-Ub-VS probe labelling", "setting": "[2]", "result": "-1.08 (active)"},
      {"measurement": "log2 ratio of Biotin-Ahx-Ub-VS probe labelling", "setting": "[3]", "result": 0.249},
      {"measurement": "log2 ratio of Biotin-Ahx-Ub-VS probe labelling", "setting": "[4]", "result": -0.000885},
      {"measurement": "log2 ratio of Biotin-Ahx-Ub-VS probe labelling", "setting": "[5]", "result": "-1.18 (active)"},
      {"measurement": "log2 ratio of Biotin-Ahx-Ub-VS probe labelling", "setting": "[6]", "result": -0.458},
      {"measurement": "log2 ratio of Biotin-Ahx-Ub-VS probe labelling", "setting": "[7]", "result": -0.259},
      {"measurement": "log2 ratio of Biotin-Ahx-Ub-VS probe labelling", "setting": "[8]", "result": -0.16},
      {"measurement": "log2 ratio of Biotin-Ahx-Ub-VS probe labelling", "setting": "[9]", "result": -0.737},
      {"measurement": "log2 ratio of Biotin-Ahx-Ub-VS probe labelling", "setting": "[10]", "result": -0.278}
    ]}
  ]
}
